From PubChem BioAssay
Mcl1-Noxa inh = Mcl-1/Noxa binding inhibitors, primary screen, biochemical, TR-FRET, 1536-well. inhibition, % at 21.7 µM. TR-FRET Mcl-1/Noxa peptide binding, 2 h. Induced myeloid leukemia cell differentiation protein Mcl-1 (Homo sapiens), Q07820. 220,000 compounds, 1.5% hits;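 active = compounds that cut the protein-peptide binding signal by more than 50% relative to plate controls in a single-dose test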;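 note: His-tagged Mcl-1 with rhodamine Noxa BH3 peptide and terbium anti-His antibody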
Target sequence (Q07820 whole entry, looked up): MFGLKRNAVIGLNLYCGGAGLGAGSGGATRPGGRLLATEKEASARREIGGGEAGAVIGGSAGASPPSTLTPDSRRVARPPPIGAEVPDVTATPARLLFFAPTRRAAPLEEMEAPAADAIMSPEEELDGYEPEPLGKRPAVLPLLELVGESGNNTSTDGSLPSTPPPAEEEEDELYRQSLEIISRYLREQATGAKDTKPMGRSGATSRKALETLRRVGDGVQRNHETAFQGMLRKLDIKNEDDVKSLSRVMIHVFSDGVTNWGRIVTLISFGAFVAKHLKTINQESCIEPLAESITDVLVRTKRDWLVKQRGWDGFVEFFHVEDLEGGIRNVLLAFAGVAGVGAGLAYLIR
Mcl-1 Bim block = inhibitors of Bim peptide binding to Mcl-1, primary screen, biochemical, bead-based flow cytometry, multiplex | inhibition, % at 10 µM | 190,000 compounds, 0.1% hits | Bim peptide-Mcl-1 binding | Induced myeloid leukemia cell differentiation protein Mcl-1 (Homo sapiens), Q07820; in the data active = inhibition above about 40%
GLD-1 RNA inh = GLD-1/TGE RNA complex disruptors, primary screen, biochemical, fluorescence polarization; inhibition, % at 5.96 µM; purified GLD-1 + fluorescein TGE RNA; Female germline-specific tumor suppressor gld-1 (Caenorhabditis elegans), Q17339; 320,000 compounds, 0.44% hits; AID 2280, 2010;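 active = percent inhibition above a per-plate cutoff, the plate mean of test compounds plus 3 SD, cut at about 30% in these data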
Mcl1 Bid PPI = Mcl-1/Bid binding inhibitors, primary screen, biochemical, TR-FRET, 1536-well; inhibition, % at 21.7 µM; Induced myeloid leukemia cell differentiation protein Mcl-1 (Homo sapiens), Q07820; TR-FRET Mcl-1/Bid-Dy647 peptide binding; AID 1021, 2008; 220,000 compounds, 0.97% hits;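 active = compounds that cut the binding signal by more than half at the single screening dose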;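 note: His-tagged Mcl-1 with europium anti-His antibody binding Bid BH3 peptide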
BCLXL inh = inhibitors of human Bcl-xL, primary screen, biochemical, fluorescence polarization, HTS | Bcl-2-like protein 1 (Homo sapiens), Q07817 | GST-Bcl-xL / FITC-Bim BH3 peptide fluorescence polarization | inhibition, % at 10.9 µM | 320,000 compounds, 0.7% hits;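 active = inhibition above the mean of all tested compounds plus 3 SD, cutoff set per campaign, cut at about 30% in these data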;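 note: inhibitors lower millipolarization by displacing the labeled peptide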
MCL1 BIM primary = inhibitors of MCL1 binding to BIM-BH3, primary screen, biochemical, fluorescence polarization | AID 2057, 2009 | inhibition, % at 10.9 µM | GST-MCL1 / FITC-Bim-BH3 fluorescence polarization | Induced myeloid leukemia cell differentiation protein Mcl-1 (Homo sapiens), Q07820 | 320,000 compounds, 0.68% hits;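 active = inhibition above the mean inhibition of all tested compounds plus 3 SD, set per campaign, cut at about 40% in these data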;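 note: higher means more loss of mP so more displacement of Bim peptide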
A number is an active result. A selection: hits, their analogues and other compounds. The true share with any hit is near 2.3%.

How did CCN(CC)c1ccc(NC(=O)CN2CCN(CC(=O)Nc3ccccc3F)CC2)cc1 do in these assays?
Mcl1-Noxa inh: 55; Mcl-1 Bim block: inactive; GLD-1 RNA inh: inactive; Mcl1 Bid PPI: inactive; BCLXL inh: inactive; MCL1 BIM primary: inactive

How did CC(=O)N1CCc2cc(S(=O)(=O)NC(Cc3ccccc3)C(=O)NC3CCCCCC3)ccc21 (centres undefined) do in these assays?
Mcl1-Noxa inh: 102.8; Mcl-1 Bim block: inactive; GLD-1 RNA inh: inactive; Mcl1 Bid PPI: 99.4; BCLXL inh: inactive; MCL1 BIM primary: inactive

How did CCOCCCNC(=O)c1ccc(Cn2c(=S)[nH]c3c([nH]c4ccc(OC)cc43)c2=O)cc1 do in these assays?
Mcl1-Noxa inh: 56; Mcl-1 Bim block: inactive; GLD-1 RNA inh: inactive; Mcl1 Bid PPI: inactive; BCLXL inh: inactive; MCL1 BIM primary: inactive

Results for COc1ccccc1NC(=O)COC(=O)c1ccc(S(=O)(=O)NCc2ccco2)cc1 ?
Mcl1-Noxa inh: inactive; Mcl-1 Bim block: inactive; GLD-1 RNA inh: inactive; Mcl1 Bid PPI: inactive; BCLXL inh: inactive; MCL1 BIM primary: inactive

Results for O=C1C2C3C=CC(C2C(=O)N1c1cccc(O)c1)C1C2C(=O)N(c4cccc(O)c4)C(=O)C2C31 (centres undefined) ?
Mcl1-Noxa inh: 94; Mcl-1 Bim block: inactive; GLD-1 RNA inh: inactive; Mcl1 Bid PPI: inactive; BCLXL inh: inactive; MCL1 BIM primary: inactive

Results for CC1(C)CC(=O)C2=C(C1)OC(N)=C(C#N)C2c1cccc(OC(=O)c2ccco2)c1 (centres undefined) ?
Mcl1-Noxa inh: inactive; Mcl-1 Bim block: inactive; GLD-1 RNA inh: inactive; Mcl1 Bid PPI: 97; BCLXL inh: inactive; MCL1 BIM primary: inactive

Results for O=S(N1CCc2ccccc21)C12CC3CC(CC(C3)C1)C2 (centres undefined) ?
Mcl1-Noxa inh: inactive; Mcl-1 Bim block: inactive; GLD-1 RNA inh: inactive; Mcl1 Bid PPI: inactive; BCLXL inh: inactive; MCL1 BIM primary: inactive

Results for Cn1c(N)c(C(=O)NCc2ccccc2)sc1=S ?
Mcl1-Noxa inh: inactive; Mcl-1 Bim block: inactive; GLD-1 RNA inh: inactive; Mcl1 Bid PPI: inactive; BCLXL inh: 34; MCL1 BIM primary: inactive

What do the screens show for `O=C(O)CCN1C(=O)/C(=C/c2ccc(-c3nc4ccccc4s3)o2)SC1=S`?
Mcl1-Noxa inh: 104; Mcl-1 Bim block: inactive; GLD-1 RNA inh: inactive; Mcl1 Bid PPI: 94; BCLXL inh: inactive; MCL1 BIM primary: inactive

How did c1ccc(-c2cc(-c3nnc4n3N=C(c3ccc5ccccc5c3)CS4)[nH]n2)cc1 do in these assays?
Mcl1-Noxa inh: inactive; Mcl-1 Bim block: inactive; GLD-1 RNA inh: inactive; Mcl1 Bid PPI: 58; BCLXL inh: inactive; MCL1 BIM primary: inactive

How did CCn1c(CC(=O)Nc2ccc(C)cc2)nnc1SCC(=O)N1CCOCC1 do in these assays?
GLD-1 RNA inh: inactive; BCLXL inh: inactive; MCL1 BIM primary: inactive

Results for COc1cc(CNc2ccc(N3CCCC3)cc2)ccc1OCc1ccccc1F ?
Mcl1-Noxa inh: 57; Mcl-1 Bim block: inactive; GLD-1 RNA inh: inactive; Mcl1 Bid PPI: inactive; BCLXL inh: inactive; MCL1 BIM primary: inactive

How did N#C/C(=C\c1cccnc1)C(=O)Nc1ccccc1 do in these assays?
Mcl1-Noxa inh: inactive; Mcl-1 Bim block: inactive; GLD-1 RNA inh: inactive; Mcl1 Bid PPI: inactive; BCLXL inh: 31; MCL1 BIM primary: inactive

What do the screens show for `COc1ccc(OC(=O)c2ccncc2)cc1`?
Mcl1-Noxa inh: inactive; Mcl-1 Bim block: inactive; GLD-1 RNA inh: inactive; Mcl1 Bid PPI: 99; BCLXL inh: inactive; MCL1 BIM primary: inactive

What do the screens show for `C=CCc1cccc2cc(C(=O)Nc3ccc(S(=O)(=O)Nc4nnc(CC)s4)cc3)c(=O)oc12`?
Mcl1-Noxa inh: 107; Mcl-1 Bim block: inactive; GLD-1 RNA inh: inactive; Mcl1 Bid PPI: 72; BCLXL inh: inactive; MCL1 BIM primary: inactive

Results for COc1ccc(CN2C(=O)C(C)=C(C)C2OC)cc1 (centres undefined) ?
GLD-1 RNA inh: inactive; BCLXL inh: inactive; MCL1 BIM primary: inactive

Results for Cc1nnc(-c2cccc(Br)c2)c2cn(-c3ccccc3)nc12 ?
Mcl1-Noxa inh: inactive; Mcl-1 Bim block: inactive; GLD-1 RNA inh: inactive; Mcl1 Bid PPI: inactive; BCLXL inh: inactive; MCL1 BIM primary: inactive

What do the screens show for `COc1ccc(CCC(=O)NCCS(=O)(=O)N2CCN(c3ccc(OC)cc3)CC2)cc1`?
GLD-1 RNA inh: inactive; BCLXL inh: inactive; MCL1 BIM primary: inactive
